D2 PAM-1: human D2 receptor positive allosteric modulation. P14416. DiscoveRx D2 beta-arrestin cells, luminescence, 90 min; 100% = 57 uM dopamine signal. potentiation, % (no concentration beside the values). actives 0.23% (n = 360,000). AID 624464; in the data active = potentiation above about 50%
Target sequence (P14416 whole entry, looked up): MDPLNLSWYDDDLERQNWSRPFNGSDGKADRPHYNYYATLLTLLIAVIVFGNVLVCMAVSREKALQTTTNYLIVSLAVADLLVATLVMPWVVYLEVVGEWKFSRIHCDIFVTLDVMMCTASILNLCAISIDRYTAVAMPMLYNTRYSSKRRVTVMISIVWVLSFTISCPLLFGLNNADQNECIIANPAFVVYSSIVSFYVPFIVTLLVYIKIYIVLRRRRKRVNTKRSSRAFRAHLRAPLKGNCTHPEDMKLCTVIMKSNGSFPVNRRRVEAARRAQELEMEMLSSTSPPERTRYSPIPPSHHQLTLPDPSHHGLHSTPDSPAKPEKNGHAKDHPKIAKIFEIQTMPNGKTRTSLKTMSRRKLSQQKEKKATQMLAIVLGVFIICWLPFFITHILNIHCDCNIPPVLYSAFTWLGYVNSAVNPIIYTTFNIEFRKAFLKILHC
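PathHunter beta-arrestin assay in DiscoveRx D2 cells. Compounds were added with an EC20 of dopamine (50 nM final) for 90 min at 37 deg C. Luminescence was read 1 h after detection reagent, with 57 uM dopamine as the EC100 control.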
D2 ag-1: activates the human D2 dopamine receptor; P14416; HEK293 T-REx D2 cells, calcium flux agonist mode; activation, % at 2 µM; actives 0.53% (n = 340,000);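 active = activation over 3 SD above normal in the single-dose calcium agonist read, cut at about 30% in these data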; note: 0% is about no effect
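HEK293 Trex D2 cells, tetracycline-induced, o/n 30 C 5% CO2; no-wash Ca dye, RT 30–90 min; 10-cycle baseline, 23 nl cpd added, kinetic Ca read 180 s; agonist hits = positive Ca response.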
D2 ag-2: activates the human D2 dopamine receptor; activation, % (concentration not given with the values); DiscoveRx PathHunter D2 beta-arrestin, luminescence, 90 min; 100% = 57 uM dopamine signal; actives 0.084% (n = 360,000); P14416; AID 624465; in the data active = activation above about 40%
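DiscoveRx PathHunter D2 beta-arrestin cells (2,100/well) attached overnight, then compound-stimulated 90 min at 37 C in HBSS/10 mM HEPES/0.1% Tween-20 buffer; beta-galactosidase complementation read by luminescence after 1 h at ambient temperature. Dopamine 57 uM final (EC100) as control.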
D2 PAM-2: positively modulates the human D2 dopamine receptor allosterically; P14416; HEK293 T-REx D2, calcium flux, EC20 dopamine potentiation; potentiation, % at 10 µM; actives 0.34% (n = 340,000); AID 485347;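 active = potentiation over 3 SD above the plate norm, cut at about 30% in these data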; note: 0% is about no effect
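Potentiation of an EC20 dopamine calcium response measured kinetically over 180 s, after a preceding 180 s compound-only read flagging agonists. Cells: inducible Hek293 Trex D2 line, 4000/well, cultured overnight at 30 C before dye loading.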
D2 antag: D2 dopamine receptor (human) antagonism. P14416. HEK293 TREx D2 cells, calcium flux, dopamine EC80. inhibition, % at 10 µM. actives 2% (n = 340,000). AID 485344; in the data active = inhibition above about 30%; inactive = below that, where a call was filed; note: 0% is about no effect
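Overnight-induced (tetracycline, 30 C) HEK293 T-REx cells carrying force-coupled D2 receive a no-wash calcium dye, then compound, then EC80 dopamine at 180 s; signals are read kinetically throughout.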
Active calls of the source: *; ? = inconclusive; . = not tested or not shown; ! = not active in a repeat. Most compounds without a hit are left out; they make up all but 2.4% or so of the library.

SMILES	D2 PAM-1	D2 ag-1	D2 ag-2	D2 PAM-2	D2 antag
CCC(=O)Nc1ccc(N/C(N)=N/c2nc(C)cc(C)n2)cc1	-21	1	-3	4	2
O=C(/C=C/c1ccc(Cl)cc1)NC(=S)Nc1ccc(CN2CCOCC2)cc1	-21	35*	1	-22	0
Cc1cn2c(=O)cc(COC(=O)c3cccc(NC(=O)COc4ccccc4)c3)nc2s1	.	0	.	0	.
CCC(=O)NCCn1c(C)cc2ccccc21	-3	1	0	9	-14
CN1c2ccccc2C(C)(C)C12C=Nc1c(ccc3ccccc13)O2 (stereo unspecified)	87*	0	?	1	34*
COc1ccc(CNC(=O)NCc2ccc(OC)c(OC)c2)cc1OC	1	0	-4	-8	3
COc1ccc(-c2[nH]ncc2CN2CCN(C(=O)c3cccs3)CC2)c(F)c1	11	0	-3	2	14
O=C(NCc1ccccc1Cl)c1ccc(CSc2nc3ccncc3[nH]2)cc1	2	-1	2	28	-9
O=C(COc1ccc(S(=O)(=O)N2CCCC2)cc1Cl)NCc1ccccn1	-2	0	-1	-5	-11
COc1cccc(OC)c1OCCCNC1CCCC1	-3	0	-4	-30	48*
O=C(C[n+]1ccc2ccccc2c1)Nc1cc(C(F)(F)F)ccc1Cl	-33	1	-1	-21	54*
COc1cc(/C=C2/SC(=S)N(Cc3ccccc3)C2=O)cc(Cl)c1O	-6	72*	-2	-21	-12
COc1cccc(CNc2nc3c(-c4cccc(C)c4)nnn3c3ccccc23)c1	.	.	.	-1	.
COc1ccccc1N1CCN(CCCN2CC(=O)N3CCCCC3C2=O)CC1 (stereo unspecified)	-21	.	0	.	.
COc1ccc(C(=O)Nc2cccc(OC(=O)c3ccco3)c2)cc1	-4	-2	-2	1	-2
Cc1ccccc1-n1nnnc1Sc1nnnn1-c1ccccc1	-10	0	-1	2	12
Cc1cc(NC(=O)CSc2nnc(-c3ccccc3)c(-c3ccccc3)n2)no1	-2	-1	1	-7	80*
CSc1ccc(C2Nc3cccc4cccc(c34)N2)cc1	58*	0	54*	8	-11
CC(=O)OC1CC2(C)/C(=N\O)CCC2C2CCc3cc(O)ccc3C12 (stereo unspecified)	5	.	41*	.	.
COc1ccc2cc(C(C)C(=O)N3CCC(C(N)=O)CC3)ccc2c1 (stereo unspecified)	-5	-2	0	32*	-16
Cc1ccc(Nc2nnc(-c3ccc(C)c(S(=O)(=O)N4CCOCC4)c3)c3ccccc23)c(C)c1	.	1	.	-19	.
COc1ccc(Cn2c3nc4ccccc4nc3c3c(=O)n(Cc4ccco4)cnc32)cc1	.	1	.	6	40*
Cc1ccc(-c2ccc(=O)n(CCC(=O)NCCc3ccccc3)n2)cc1	.	.	.	-4	.
COC(=O)NC1(C(F)(F)F)C(=O)NC(C)=C1C(=O)OC (stereo unspecified)	-10	1	0	39*	-4
O=C(CCNS(=O)(=O)c1cccc2nsnc12)Nc1ccc(F)cc1	.	0	.	-3	.
SMILES	D2 PAM-1	D2 ag-1	D2 ag-2	D2 PAM-2	D2 antag
COc1cc(/C=C2\SC(=Nc3ccccc3)NC2=O)cc(Cl)c1O	-15	74*	-2	-10	38*
O=C1CN(C(=O)COc2ccc(F)cc2Cl)c2ccccc2N1	6	0	0	2	15
Cn1nc(C(F)(F)F)c(-c2ccccc2)c1NC(=O)c1ccco1	-17	0	-4	1	-8
COc1ccccc1N1CCN(C2CCCN(S(=O)(=O)c3cccc(Cl)c3)C2)CC1 (stereo unspecified)	-49	-1	-3	-27	53*
Cc1cc2nc(-c3cccc(NC(=O)c4cccc5ccccc45)c3)oc2cc1C	.	0	.	-8	.
Cc1cccc(CNC(=O)C2CCN(S(=O)(=O)c3ccc4c(c3)CCCN4C(=O)C3CCC3)CC2)c1	.	.	.	9	.
